Measured values as given in PubChem BioAssay AID602261 (Sanford-Burnham Center for Chemical Genomics, 2012).
Among all 360,000 compounds or so, about 2,400 (0.67%) were called active. This excerpt belongs to a sample that is enriched for actives. A number with no mark means an inactive call.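 The calls were made as follows: active = compounds whose normalised, plate-corrected inhibition of enzyme fluorescence in the single-dose primary screen is 50% or more; inactive = the rest.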

What follows are compounds tested against Fatty acid synthase (Homo sapiens) (UniProt P49327) (assay: FAS thioesterase domain inhibitors, primary screen, biochemical, fluorescence intensity, uHTS (AID 602261;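 also: 0% = DMSO with enzyme and 100% = substrate without enzyme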)). Conditions: recombinant FAS-TE, OMFH fluorogenic substrate, fluorescence endpoint; at 15 µM; stronger effect = higher value.
Chain of Fatty acid synthase (Homo sapiens) (P49327 whole entry, looked up, the tested form may be a part): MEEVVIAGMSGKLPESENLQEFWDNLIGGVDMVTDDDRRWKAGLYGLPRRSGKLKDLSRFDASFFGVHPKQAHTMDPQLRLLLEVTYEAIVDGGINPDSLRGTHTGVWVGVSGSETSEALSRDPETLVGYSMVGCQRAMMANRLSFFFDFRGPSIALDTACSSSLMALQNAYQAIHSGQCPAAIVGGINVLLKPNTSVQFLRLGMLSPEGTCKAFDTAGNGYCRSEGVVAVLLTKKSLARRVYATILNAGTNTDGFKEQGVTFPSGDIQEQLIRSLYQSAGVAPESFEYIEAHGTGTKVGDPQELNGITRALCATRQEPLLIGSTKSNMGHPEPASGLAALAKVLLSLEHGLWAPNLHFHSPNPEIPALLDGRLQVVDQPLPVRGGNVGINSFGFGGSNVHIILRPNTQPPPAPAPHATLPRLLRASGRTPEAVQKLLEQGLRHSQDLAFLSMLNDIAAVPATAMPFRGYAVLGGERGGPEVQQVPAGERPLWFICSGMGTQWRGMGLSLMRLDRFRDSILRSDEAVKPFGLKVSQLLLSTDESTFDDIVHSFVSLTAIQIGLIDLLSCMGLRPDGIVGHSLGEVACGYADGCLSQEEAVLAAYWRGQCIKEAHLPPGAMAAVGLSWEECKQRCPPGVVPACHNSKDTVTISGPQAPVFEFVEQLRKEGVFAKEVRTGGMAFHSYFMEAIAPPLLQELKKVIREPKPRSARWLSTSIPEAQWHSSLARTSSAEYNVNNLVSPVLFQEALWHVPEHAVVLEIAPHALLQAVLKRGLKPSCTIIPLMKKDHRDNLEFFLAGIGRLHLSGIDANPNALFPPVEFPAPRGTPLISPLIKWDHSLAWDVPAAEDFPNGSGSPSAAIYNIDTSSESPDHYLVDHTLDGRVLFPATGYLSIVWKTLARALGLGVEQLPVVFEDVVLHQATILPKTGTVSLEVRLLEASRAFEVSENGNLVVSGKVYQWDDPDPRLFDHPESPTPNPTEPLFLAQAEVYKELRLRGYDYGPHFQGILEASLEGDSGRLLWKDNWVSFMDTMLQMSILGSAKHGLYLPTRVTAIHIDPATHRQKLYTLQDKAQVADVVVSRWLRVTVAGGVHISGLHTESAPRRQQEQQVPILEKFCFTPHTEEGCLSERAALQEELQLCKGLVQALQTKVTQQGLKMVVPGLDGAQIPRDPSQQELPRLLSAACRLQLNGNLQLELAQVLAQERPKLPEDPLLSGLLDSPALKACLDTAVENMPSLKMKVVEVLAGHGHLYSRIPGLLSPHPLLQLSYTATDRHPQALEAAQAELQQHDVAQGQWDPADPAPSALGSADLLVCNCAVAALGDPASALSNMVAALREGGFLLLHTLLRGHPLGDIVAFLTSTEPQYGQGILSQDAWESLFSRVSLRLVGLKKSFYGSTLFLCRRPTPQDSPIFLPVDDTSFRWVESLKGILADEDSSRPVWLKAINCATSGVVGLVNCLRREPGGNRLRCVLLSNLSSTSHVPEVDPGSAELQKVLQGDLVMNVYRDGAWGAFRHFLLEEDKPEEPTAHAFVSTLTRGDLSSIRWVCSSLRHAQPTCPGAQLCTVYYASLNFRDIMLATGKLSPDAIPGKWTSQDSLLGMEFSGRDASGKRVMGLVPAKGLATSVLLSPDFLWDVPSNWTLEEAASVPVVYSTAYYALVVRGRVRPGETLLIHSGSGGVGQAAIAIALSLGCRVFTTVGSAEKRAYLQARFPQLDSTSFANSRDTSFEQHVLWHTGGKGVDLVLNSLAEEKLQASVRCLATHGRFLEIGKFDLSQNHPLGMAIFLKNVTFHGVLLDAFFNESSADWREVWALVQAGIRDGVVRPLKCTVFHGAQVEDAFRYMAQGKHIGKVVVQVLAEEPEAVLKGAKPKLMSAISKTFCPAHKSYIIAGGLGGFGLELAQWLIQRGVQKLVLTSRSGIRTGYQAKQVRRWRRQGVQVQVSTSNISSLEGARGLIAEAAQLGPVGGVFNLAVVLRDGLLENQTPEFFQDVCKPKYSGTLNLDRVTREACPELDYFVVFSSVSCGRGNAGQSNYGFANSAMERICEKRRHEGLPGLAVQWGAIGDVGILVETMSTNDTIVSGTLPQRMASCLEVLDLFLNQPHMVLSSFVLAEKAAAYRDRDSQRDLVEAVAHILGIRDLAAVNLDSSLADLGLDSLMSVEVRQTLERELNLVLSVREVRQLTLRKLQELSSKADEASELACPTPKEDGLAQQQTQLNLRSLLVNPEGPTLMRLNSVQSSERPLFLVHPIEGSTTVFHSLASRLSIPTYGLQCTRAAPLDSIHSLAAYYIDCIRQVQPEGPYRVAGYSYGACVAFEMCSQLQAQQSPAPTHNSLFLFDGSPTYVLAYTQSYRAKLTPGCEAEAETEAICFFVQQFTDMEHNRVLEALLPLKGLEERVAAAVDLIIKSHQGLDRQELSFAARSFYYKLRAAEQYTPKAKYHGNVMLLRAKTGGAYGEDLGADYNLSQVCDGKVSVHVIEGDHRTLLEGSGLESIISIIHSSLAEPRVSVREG
With `CC(NC(=O)c1ccco1)c1ccc2c(c1)OCO2` (stereo unspecified) the inhibition was -6.5%. For `C[C@@]12C(=O)N(c3cccc(Br)c3)C(=O)N1[C@H](c1ccc(Cl)cc1)[C@@H]1C(=O)N(C3CCCCC3)C(=O)[C@@H]12`, the inhibition was 93.7% (active). `COc1cccc(-n2nc(C(=O)N3CCN(Cc4ccccc4)CC3)c3ccccc3c2=O)c1` was tested, and the inhibition was 3.5%. For `Cc1ccc2c(c1)NC(=O)[C@@]1(C)[C@@H](c3ccccc3)[C@H]3COc4ccc(Cl)cc4[C@@H]3N1C2=O`, the inhibition was 15.6%. `CCOc1ccc(Br)cc1S(=O)(=O)Nc1cccc(S(=O)(=O)N(CC)CC)c1` showed an inhibition of 22.7%. Work on `CC(=O)N(Cc1cccs1)C1CCOC(C)(C)C1` (stereo unspecified) yielded an inhibition of -7.2%. `Cc1ccc2cc3cc(C(=O)N4CCCCCC4)oc3nc2c1` was tested, and the inhibition was 77.7% (active). For `Cc1ccc(-c2noc(CSc3nnc(-c4cccs4)n3C)n2)cc1`, the inhibition was -14.2%. For `CCCN1Cc2cccc(C(=O)Nc3ccc(S(=O)(=O)N4CCCCCC4)cc3)c2C1=O`, the inhibition was 54.7% (active). Work on `CC(C)CNC(=O)COC(=O)/C=C/c1ccco1` yielded an inhibition of -7.5%. `CCOC(=O)N1CCN(Cc2nc3ccc([N+](=O)[O-])cc3c(=O)n2-c2cccc(OC)c2)CC1` was tested, and the inhibition was 72.4% (active). With `O=C(NC1CCCCC1)C1CC(=O)N(CCc2ccccc2)C1` (stereo unspecified) the inhibition was -6.1%. `Cc1ccc(N2C(=O)S/C(=C/c3cn(C)c4ccccc34)C2=O)cc1` was tested, and the inhibition was 28.7%. Compound `CCNc1c(NS(=O)(=O)c2ccc(C3CCCCC3)cc2)c(=O)oc2ccccc12` has an inhibition of 5.3%. `CC1=C(C(=O)OCC2CCCCC2)C(c2ccc(F)cc2)NC(=O)N1` (stereo unspecified) showed an inhibition of 17.2%. `COCCSc1nnc(NC(=O)c2cc(OC)c(OC)cc2[N+](=O)[O-])s1` gave an inhibition of -10.4%. In the case of `Cc1ccc(NC(=O)N2CCC(O)(c3cccnc3)CC2)cc1`, the inhibition is reported as -3.3%. Work on `COc1ccc(-c2nnc(SC(C)C(=O)NC3CC3)o2)cc1` (stereo unspecified) yielded an inhibition of -5.6%. In the case of `O=[N+]([O-])c1cc(Br)c(O)c(/C=N/Nc2nc3ccccc3s2)c1`, the inhibition is reported as 52.5% (active). Compound `COc1cc(C(O)c2nc(-c3cnn(C)c3)cs2)ccc1F` (stereo unspecified) has an inhibition of -5.1%. `CNC[C@@H]1Oc2c(NS(C)(=O)=O)cccc2C(=O)N([C@@H](C)CO)C[C@H]1C` showed an inhibition of -11.2%. `O=C(CC(c1ccccc1)c1ccccc1)NCC(O)c1ccc([N+](=O)[O-])cc1` (stereo unspecified) was tested, and the inhibition was 50.4% (active). In the case of `CCN(CC)S(=O)(=O)c1ccc2[nH]c(=O)cc(C(=O)N(C)C3CCS(=O)(=O)C3)c2c1` (stereo unspecified), the inhibition is reported as 0%. In the case of `CCCCCCSc1ccc([C@@H]2[C@@H]3C(=O)N(CC)C(=O)[C@@H]3[C@]3(C(=O)OC)CCCCN23)cc1OC`, the inhibition is reported as 23.1%. For `CC(C)(C)N1C(=O)[C@H]2[C@@H](c3ccc(Br)cc3)N3C(=O)N(c4cccc(Cl)c4)C(=O)[C@@]3(C)[C@H]2C1=O`, the inhibition was 31.7%. With `O=C(/C=C/c1cccc([N+](=O)[O-])c1)NCCSCc1ccco1` the inhibition was 55.4% (active). In the case of `COc1ccc(C2=NN(C(=O)CSc3nc(=O)n4ccc(C)cc4n3)C(c3ccc(C)cc3)C2)cc1` (stereo unspecified), the inhibition is reported as 81.4% (active). `COc1ccc(C(C)=O)cc1COC(=O)Cn1cnc2ccccc2c1=O` gave an inhibition of -2.7%. `O=[N+]([O-])c1ccc(CN2CC(N3CC=CC3)CS2(=O)=O)cc1` (stereo unspecified) showed an inhibition of -9.2%. With `CC/C(Cc1ccccc1)=N/NC(=O)CCn1nnc2ccccc21` the inhibition was -8.1%. `Cc1cccc([C@@H]2[C@@H]3C(=O)N(Cc4ccccc4)C(=O)[C@@H]3[C@]3(C)C(=O)N(c4ccc(Br)cc4)C(=O)N23)c1` was tested, and the inhibition was 39.4%. For `COc1ccc(NS(=O)(=O)c2cc(NC(=O)C3CCCCC3)ccc2N2CCOCC2)cc1`, the inhibition was 10.3%. With `Cc1ccc(S(=O)(=O)/N=C(/Nc2ccc3[nH]c(=O)[nH]c3c2)c2ccccc2)cc1` the inhibition was -11.9%. With `CCCCCCN1CCN(C2CN(Cc3cn(Cc4ccc(F)cc4)nn3)S(=O)(=O)C2)CC1` (stereo unspecified) the inhibition was -7.8%. `COC(=O)c1cccc(N2C(=O)C3C4C=CC(CC4)C3C2=O)c1` (stereo unspecified) was tested, and the inhibition was -6.4%. `COc1ccc(CN2CCCC(C(=O)c3ccc(Cl)cc3)C2)cc1Cn1cncn1` (stereo unspecified) gave an inhibition of -9.9%. With `CC1(C)Cc2nc3sc4c(SCC(=O)NC(c5ccccc5)c5ccccc5)ncnc4c3cc2CO1` the inhibition was -7.6%. For `O=C(CC(O)(C(F)(F)F)C(F)(F)F)Nc1ccc(Cl)c(Cl)c1`, the inhibition was 22.2%. Compound `CCN(CC)c1ccc(S(=O)(=O)N2CCOCC2)cc1NC(=O)CSc1cccc[n+]1[O-]` has an inhibition of -33.9%. `CCN(c1ccccc1)S(=O)(=O)c1ccc(C(=O)Nc2ccccc2OC)cc1` gave an inhibition of 19.5%. `O=C(Nc1ccccc1Cl)c1ccccc1S(=O)(=O)c1ccccc1[N+](=O)[O-]` showed an inhibition of 6.3%. Compound `CCCn1cc(S(=O)(=O)c2ccc(C)cc2)c(=O)c2cc(OCC)ccc21` has an inhibition of 9.4%. `CC1(c2ccccc2Cl)NC(=O)N(CC(=O)NC(=O)NCc2ccco2)C1=O` (stereo unspecified) gave an inhibition of -2.3%. In the case of `COc1cccc(N2C(=O)CN(Cc3ccccc3)C2=S)c1`, the inhibition is reported as -0.9%. Work on `O=C(NCc1ccco1)/C(=C/c1cccc([N+](=O)[O-])c1)NC(=O)c1ccco1` yielded an inhibition of 38.7%. With `COc1ccc(CNC(=O)C(=O)NCC2OCCN2C(=O)c2ccc(OC)cc2)cc1` (stereo unspecified) the inhibition was -1.4%. `COc1ccc2nc(N3CCN(C(=O)c4ccc([N+](=O)[O-])o4)CC3)sc2c1` was tested, and the inhibition was 10.7%. `COc1cc(NC(=O)C2=C(C)OCCS2)c(Cl)cc1C(=O)NCCN1CCN(C)CC1` showed an inhibition of -10.2%. `COCCNC(=O)CCCn1c(=O)c2ccccc2n(Cc2cccc([N+](=O)[O-])c2)c1=O` was tested, and the inhibition was 55.7% (active). `O=C(Nc1nnc(SCc2c(Cl)cccc2Cl)s1)C1CCCO1` (stereo unspecified) was tested, and the inhibition was 0.2%. In the case of `CC(=O)c1nn(-c2cccc(Br)c2)cc1C(=O)c1cccc2ccccc12`, the inhibition is reported as 27.7%. Compound `Cc1cccc(C(=O)OCC(=O)NC(C)C2CC3CCC2C3)c1O` (stereo unspecified) has an inhibition of 20.1%. For `COCCn1c(CN2CCC(Cc3ccccc3)CC2)nc2c1c(=O)n(C)c(=O)n2C`, the inhibition was 53.4% (active). `COc1ccccc1C(=O)NC(CCSC)C(=O)NNC(=O)c1ccccc1C` (stereo unspecified) showed an inhibition of -1.2%. For `CCC(C)NC(=O)C1CCCN(C(=O)NC2CCCCC2)C1` (stereo unspecified), the inhibition was -6.1%. `Cc1ccc(NC2(C#N)C(=O)Nc3ccccc32)cc1` (stereo unspecified) gave an inhibition of -3.6%. Work on `O=S(=O)(c1cnccc1N1CCN(/N=C/c2ccc(Br)cc2)CC1)N1CCCCC1` yielded an inhibition of 31.4%. Compound `Cc1ccc(NC(=O)CSc2nnc(CNC(=O)c3ccccc3F)o2)cc1` has an inhibition of -4.2%. Work on `Cn1ncc2c(NNC(=O)Cc3cccc4ccccc34)ncnc21` yielded an inhibition of -10.1%. For `O=C(c1ccc(Cl)c([N+](=O)[O-])c1)N1CCN(c2ccccc2)CC1`, the inhibition was 53.6% (active). For `O=C1c2ccccc2S(=O)(=O)c2cc(N3CCN(c4ccccn4)CC3)ccc21`, the inhibition was 12.8%. With `CC1CCN(c2ccc(C(=O)NCc3ccc4c(c3)OCO4)cc2[N+](=O)[O-])CC1` the inhibition was 13.7%. For `Cc1ccc(S(=O)(=O)N2CCN(C(=O)c3ccccc3-c3nc4ccccc4s3)CC2)c(C)c1`, the inhibition was 15.3%. With `Cc1ccc(N2C(=O)C3C(c4ccccc4)(C2=O)C3(c2ccccc2)c2ccccc2)cc1` (stereo unspecified) the inhibition was 80.8% (active). `CSCCC(NC(=O)COc1ccccc1)C(=O)OCC(=O)c1cc2ccccc2o1` (stereo unspecified) was tested, and the inhibition was 70.7% (active). Work on `CSCCC(NC(=O)COc1ccccc1)C(=O)OCCOc1ccc(Br)cc1` (stereo unspecified) yielded an inhibition of 21.8%. For `Oc1c(Cl)cc(Cl)c(Cl)c1Cc1c(O)c(Cl)cc(Cl)c1Cl`, the inhibition was 83.7% (active). With `Cc1nc2c(OCc3ccc(Cl)cc3Cl)cccn2c1N(C)CC1CC1` the inhibition was 57.2% (active). For `COc1ccc([N+](=O)[O-])cc1N(CC(O)CN(CC(C)C)CC(C)C)S(=O)(=O)c1ccc(C)cc1` (stereo unspecified), the inhibition was 32.7%. `COc1cc(/C=C/C(=O)Nc2ccc(OC)c(S(=O)(=O)N3CCOCC3)c2)ccc1OCC#N` gave an inhibition of -0.4%. With `O=C(Nc1ccc2ccccc2c1)/C(=C/c1cccc(Br)c1)NC(=O)c1ccco1` the inhibition was 52.3% (active). In the case of `Cc1cc(C)c2nc(-c3cccnc3)cc(C(=O)Nc3ccc(S(=O)(=O)Nc4onc(C)c4C)cc3)c2c1`, the inhibition is reported as -0.1%. With `O=C(COc1ccc(Cl)cc1)NCCC1=CCCCC1` the inhibition was 15.7%. With `O=C(Nc1ccc(OC(F)(F)F)cc1)c1ccc2c(c1)no[n+]2[O-]` the inhibition was 50.7% (active). With `O=C(CCNS(=O)(=O)c1cccs1)N1CCN(c2ccc(F)cc2)CC1` the inhibition was -4.4%. `CSc1n[nH]c(=S)n1N` showed an inhibition of -4.3%. `CCc1nc2c(OCc3ccc(Cl)cc3Cl)cccn2c1N(C)C(=O)C(C)C` gave an inhibition of 9.4%. `COc1ccc(C2CC(c3cccc(OC)c3)=NN2c2ccc(S(N)(=O)=O)cc2)cc1` (stereo unspecified) showed an inhibition of 18.6%. In the case of `Cc1cccc(N=C2NC(=O)/C(=C/c3cn(C)c4ccccc34)S2)c1`, the inhibition is reported as 52.4% (active). Work on `CN1CCOC1c1ccc(C2OCCN2C)cc1` (stereo unspecified) yielded an inhibition of -6.4%. `CCN1CCCC1CNC(=O)c1ccc2c(c1)NC(=O)/C(=C\c1ccccc1F)S2` (stereo unspecified) showed an inhibition of -6.6%. `N[C@@H](Cc1ccccc1)C(=O)N1CCC(C(=O)NCC(=O)Nc2ccc(F)cc2)CC1` showed an inhibition of -6.7%. `O=C(CCC1CCCCC1)Nc1cc(C(F)(F)F)ccc1N1CCOCC1` was tested, and the inhibition was 34.3%. In the case of `O=C(NC(Nc1nc2ccc([N+](=O)[O-])cc2s1)(C(F)(F)F)C(F)(F)F)c1ccccc1`, the inhibition is reported as 10.8%. `Cn1cc(S(=O)(=O)N2CCC(Cc3ccccc3)CC2)c(=O)n(C)c1=O` showed an inhibition of -7.6%. Compound `COC(=O)CCCCC1=CCC2C(=O)C=C(O)C2C1` (stereo unspecified) has an inhibition of -0.8%.
